Test results: PubChem BioAssay AID2284333 (EPA ToxCast)
Inconclusive results are not listed. Active and inactive are the calls of the source. The calls were made as follows: active = hit-call score of the fitted dose curve at least 0.9, where 1 is the maximum; inconclusive = response in the unintended direction; inactive = score below 0.9.

The molecules below were run against rainbow trout Glucocorticoid Receptor (GR), nr3c1 (gene 100136786) (UniProt P49843) (assay: ATG_rtGR_EcoTox2: Attagene TRANS-FACTORIAL EcoTox-2 HepG2 Assay for rainbow trout Glucocorticoid Receptor (GR)).
Protocol: ATG_EcoTox2 is a cell-based, multiplexed assay created by modifying the existing Attagene TRANS-FACTORIAL system to include a panel of nuclear receptors from some or all the following species: human (Homo sapiens), african clawed frog (Xenopus laevis), rainbow trout (Oncorhynchus mykiss), japanese medaka (Oryzias latipes), and zebrafish (Danio rerio). The ECOTOX2-FACTORIAL format uses HepG2, a human liver cell line, with measurements taken at 24 hours after chemical dosing in a 24-well plate. ATG_rtGR_EcoTox2 is one of 29 assay components calculated in the ATG_EcoTox2 assay. It is designed to make measurements of mRNA induction, a form of inducible reporter, as detected with fluorescence intensity signals by Reverse transcription polymerase chain reaction (RT-PCR) and Capillary electrophoresis technology.The assay endpoint ATG_rtGR_EcoTox2 was analyzed in the positive analysis fitting direction relative to DMSO as the negative control and baseline of activity. Using a type of inducible reporter, measures of mRNA for gain-of-signal activity can be used to understand the reporter gene at the transcription factor-level as they relate to the gene for glucocorticoid receptor. Furthermore, this assay endpoint can be referred to as a primary readout, because this assay has produced multiple assay endpoints where this one serves a reporter gene function. To generalize the intended target to other relatable targets, this assay endpoint is annotated to the nuclear receptor intended target family, where the subfamily is steroidal.
Human liver HepG2 cells are transiently transfected with multiple reporter transcription units (MRTUs) in 6-well plates using FuGene 6 reagent (Roche; 3 ml FuGene/1 mg DNA). The MRTU constructs are regulated by a cis-regulating element (promoter). Each RTU expresses a GAL4-UAS that regulates the transcription of a nearby target reporter gene sequence. A major difference between the CIS and TRANS system is that in CIS activities of endogenous TFs are measured, whereas the TRANS assay evaluates changes in activities of exogenous, chimeric NR-Gal4 proteins. […] At the end of 24 hour incubation, total RNA was isolated using TriZol reagent (Invitrogen). The isolated RNA is then reverse-transcribed using oligo(dT) primer and Mo-MLV reverse transcriptase (Invitrogen) with DNAse I (Ambion) treatment for 30 min. The one-tenth of the produced cDNA was amplified by PCR using Taq DNA polymerase (Invitrogen) and two reporter sequence-specific primers. […] The fragments were purified using Qiaquick PCR columns (Qiagen), analyzed on an ABI 3130xL genetic analyzer (Applied Biosystems) with peak positions identified by using a set of X-rhodamine (ROX)-labeled MapMarker1000 molecular weight standards (BioVentures). […]

rainbow trout Glucocorticoid Receptor (GR), nr3c1 (gene 100136786), sequence (P49843 whole entry, looked up): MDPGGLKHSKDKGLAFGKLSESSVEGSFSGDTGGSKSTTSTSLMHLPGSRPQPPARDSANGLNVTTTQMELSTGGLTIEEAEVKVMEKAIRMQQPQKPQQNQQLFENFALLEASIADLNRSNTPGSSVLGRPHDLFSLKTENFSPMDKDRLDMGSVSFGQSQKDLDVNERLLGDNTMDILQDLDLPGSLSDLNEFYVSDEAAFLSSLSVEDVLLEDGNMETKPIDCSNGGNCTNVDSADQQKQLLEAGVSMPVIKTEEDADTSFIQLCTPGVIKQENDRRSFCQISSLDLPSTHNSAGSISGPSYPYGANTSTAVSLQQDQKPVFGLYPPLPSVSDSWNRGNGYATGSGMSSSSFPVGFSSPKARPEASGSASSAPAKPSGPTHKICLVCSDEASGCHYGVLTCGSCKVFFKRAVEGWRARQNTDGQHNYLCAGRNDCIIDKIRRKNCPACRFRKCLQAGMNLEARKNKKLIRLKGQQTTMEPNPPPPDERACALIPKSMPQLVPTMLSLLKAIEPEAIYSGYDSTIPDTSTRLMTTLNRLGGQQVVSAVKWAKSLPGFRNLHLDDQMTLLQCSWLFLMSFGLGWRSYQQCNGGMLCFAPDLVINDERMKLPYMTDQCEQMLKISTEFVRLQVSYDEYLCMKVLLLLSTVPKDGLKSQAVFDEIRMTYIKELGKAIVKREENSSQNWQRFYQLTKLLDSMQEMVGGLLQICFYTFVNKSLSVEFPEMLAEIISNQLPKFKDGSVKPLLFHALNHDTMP

SMILES	outcome
[Cl][Sn]([c]1ccccc1)([c]1ccccc1)[c]1ccccc1	inactive
O=S(=O)(O)C(F)(F)C(F)(F)C(F)(F)C(F)(F)C(F)(F)C(F)(F)F	inactive
CCCCOCN(C(=O)CCl)c1c(CC)cccc1CC	inactive
O=C(O)C(F)(F)C(F)(F)C(F)(F)C(F)(F)C(F)(F)C(F)(F)C(F)(F)F	inactive
